Data taken from PubChem BioAssay AID1159580 (chemical genetic matrix, 2015).
“And” between values parts separate entries of the source, which are not always exact repeats. Equal values may be shown once. Hit rate of the full screen: of about 5,500 compounds, about 2,000 (36%) were called active. Inconclusive results (about 18%) are left out. Cut-off read from the data, not from the text of the source: active = normalized growth mostly below about 0.91 (no sharp cut-off); inconclusive = no clear call, values can overlap the other calls; inactive = mostly above about 0.92. This is one part of the list.

Test: chemical genetic growth profiling, strain panel (AID 1159580);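 note: tested at 20 µM; growth read once vehicle control cultures reached saturation at 30 °C; 1 = growth at the plate median or of vehicle wells; lower values mean less growth of the strain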
Conditions: growth OD

Measured: normalized growth

CN1CCC(=C2c3ccccc3CC(=O)c3sccc32)CC1
inactive: S. cerevisiae deletion strains, locus YKL009W, strain mrt4, stronger effect = lower value 1.02 | S. cerevisiae deletion strains, locus YKL068W, stronger effect = lower value 1.02 | S. cerevisiae deletion strains, locus YKL085W, strain MDH1 (second series), stronger effect = lower value 1.01 | S. cerevisiae deletion strains, locus YKL085W, strain MDH1, stronger effect = lower value 1.01 | S. cerevisiae deletion strains, locus YKL160W, strain elf1, stronger effect = lower value 0.987 | S. cerevisiae deletion strains, locus YKL190W, strain CNB1, stronger effect = lower value 1.01 | S. cerevisiae deletion strains, locus YKR001C, strain vps1, stronger effect = lower value 1.01 | S. cerevisiae deletion strains, locus YKR026C, strain gcn3, stronger effect = lower value 0.981 | S. cerevisiae deletion strains, locus YKR091W, strain srl3, stronger effect = lower value 0.979 | S. cerevisiae deletion strains, locus YLL001W, strain dnm1, stronger effect = lower value 0.935 | S. cerevisiae deletion strains, locus YLL026W, stronger effect = lower value 0.963 | S. cerevisiae deletion strains, locus YLL041C, strain sdh2, stronger effect = lower value 0.986 | S. cerevisiae deletion strains, locus YLR027C, strain aat2, stronger effect = lower value 0.973 | S. cerevisiae deletion strains, locus YLR039C, strain RIC1, stronger effect = lower value 0.996 | S. cerevisiae deletion strains, locus YLR058C, strain SHM2, stronger effect = lower value 1 | S. cerevisiae deletion strains, locus YLR102C, strain apc9, stronger effect = lower value 1.01 | S. cerevisiae deletion strains, locus YLR113W, strain HOG1, stronger effect = lower value 1.02 | S. cerevisiae deletion strains, locus YLR221C, strain rsa3, stronger effect = lower value 1.04 | S. cerevisiae deletion strains, locus YLR258W, strain gsy2, stronger effect = lower value 1.01 | S. cerevisiae deletion strains, locus YLR262C, strain YPT6 (second series), stronger effect = lower value 0.956 | S. cerevisiae deletion strains, locus YLR262C, strain YPT6, stronger effect = lower value 1 | S. cerevisiae deletion strains, locus YLR268W, strain sec22, stronger effect = lower value 1.03 | S. cerevisiae deletion strains, locus YLR320W, strain mms22, stronger effect = lower value 1.02 | S. cerevisiae deletion strains, locus YLR330W, strain CHS5, stronger effect = lower value 1 | S. cerevisiae deletion strains, locus YLR342W, strain FKS1 (second series), stronger effect = lower value 0.991 | S. cerevisiae deletion strains, locus YLR342W, strain FKS1, stronger effect = lower value 0.967 | S. cerevisiae deletion strains, locus YLR357W, strain rsc2, stronger effect = lower value 0.969 | S. cerevisiae deletion strains, locus YLR370C, strain arc18, stronger effect = lower value 0.971 | S. cerevisiae deletion strains, locus YLR371W, strain rom2, stronger effect = lower value 1.01 | S. cerevisiae deletion strains, locus YLR384C, strain iki3, stronger effect = lower value 0.974 | S. cerevisiae deletion strains, locus YLR418C, strain cdc73, stronger effect = lower value 0.976 | S. cerevisiae deletion strains, locus YML016C, strain PPZ1, stronger effect = lower value 1.01 | S. cerevisiae deletion strains, locus YML032C, strain rad52, stronger effect = lower value 1.02 | S. cerevisiae deletion strains, locus YML120C, strain ndi1, stronger effect = lower value 0.965 | S. cerevisiae deletion strains, locus YML124C, strain tub3, stronger effect = lower value 1.01 | S. cerevisiae deletion strains, locus YMR058W, strain fet3, stronger effect = lower value 0.979 | S. cerevisiae deletion strains, locus YMR078C, strain ctf18, stronger effect = lower value 1 | S. cerevisiae deletion strains, locus YMR125W, strain sto1, stronger effect = lower value 0.955 | S. cerevisiae deletion strains, locus YMR129W, stronger effect = lower value 0.981 | S. cerevisiae deletion strains, locus YMR205C, strain PFK2, stronger effect = lower value 0.987 | S. cerevisiae deletion strains, locus YMR223W, strain ubp8, stronger effect = lower value 0.993 | S. cerevisiae deletion strains, locus YMR231W, strain pep5, stronger effect = lower value 0.974 | S. cerevisiae deletion strains, locus YMR263W, strain SAP30, stronger effect = lower value 1.02 | S. cerevisiae deletion strains, locus YMR307W, strain GAS1, stronger effect = lower value 0.971 | S. cerevisiae deletion strains, locus YNL067W, strain RPL9B, stronger effect = lower value 1.02 | S. cerevisiae deletion strains, locus YNL071W, strain lat1, stronger effect = lower value 0.987 | S. cerevisiae deletion strains, locus YNL128W, strain TEP1, stronger effect = lower value 1.01 and 0.992 | S. cerevisiae deletion strains, locus YNL153C, strain GIM3, stronger effect = lower value 1.02 and 0.986 | S. cerevisiae deletion strains, locus YNL175C, strain NOP13, stronger effect = lower value 0.996 | S. cerevisiae deletion strains, locus YNL183C, strain NPR1, stronger effect = lower value 0.991 | S. cerevisiae deletion strains, locus YNL197C, strain WHI3, stronger effect = lower value 0.995 | S. cerevisiae deletion strains, locus YNL209W, strain ssb2, stronger effect = lower value 0.988 | S. cerevisiae deletion strains, locus YNL224C, strain SQS1, stronger effect = lower value 1.02 | S. cerevisiae deletion strains, locus YNL233W, strain BNI4, stronger effect = lower value 1.01 | S. cerevisiae deletion strains, locus YNL248C, strain rpa49, stronger effect = lower value 0.983 | S. cerevisiae deletion strains, locus YNL250W, strain rad50, stronger effect = lower value 1.01 | S. cerevisiae deletion strains, locus YNL271C, strain bni1, stronger effect = lower value 1.02 | S. cerevisiae deletion strains, locus YNL298W, strain CLA4, stronger effect = lower value 1.01 | S. cerevisiae deletion strains, locus YNL307C, strain MCK1, stronger effect = lower value 1 | S. cerevisiae deletion strains, locus YNL322C, strain KRE1 (second series), stronger effect = lower value 0.975 | S. cerevisiae deletion strains, locus YNL322C, strain KRE1, stronger effect = lower value 1.01 and 0.991 | S. cerevisiae deletion strains, locus YNR049C, strain mso1, stronger effect = lower value 0.994 | S. cerevisiae deletion strains, locus YNR052C, strain pop2, stronger effect = lower value 1.01 | S. cerevisiae deletion strains, locus YOL006C, strain TOP1, stronger effect = lower value 1.05 | S. cerevisiae deletion strains, locus YOL012C, strain htz1 1.02 | S. cerevisiae deletion strains, locus YOL147C, strain pex11, stronger effect = lower value 1 | S. cerevisiae deletion strains, locus YOR001W, strain rrp6, stronger effect = lower value 0.95 | S. cerevisiae deletion strains, locus YOR061W, strain CKA2, stronger effect = lower value 1.01 | S. cerevisiae deletion strains, locus YOR069W, strain VPS5, stronger effect = lower value 0.999 | S. cerevisiae deletion strains, locus YOR070C, strain gyp1, stronger effect = lower value 0.999 | S. cerevisiae deletion strains, locus YOR080W, strain dia2, stronger effect = lower value 0.967 | S. cerevisiae deletion strains, locus YOR083W, strain WHI5 (second series), stronger effect = lower value 1.01 | S. cerevisiae deletion strains, locus YOR083W, strain WHI5, stronger effect = lower value 0.962 | S. cerevisiae deletion strains, locus YOR106W, strain vam3, stronger effect = lower value 0.956 | S. cerevisiae deletion strains, locus YOR136W, strain idh2, stronger effect = lower value 1 | S. cerevisiae deletion strains, locus YOR144C, strain elg1, stronger effect = lower value 1 | S. cerevisiae deletion strains, locus YOR184W, strain ser1, stronger effect = lower value 0.989 | S. cerevisiae deletion strains, locus YOR231W, strain MKK1, stronger effect = lower value 1.02 | S. cerevisiae deletion strains, locus YOR265W, strain rbl2, stronger effect = lower value 0.988 | S. cerevisiae deletion strains, locus YOR270C, strain vph1, stronger effect = lower value 0.98 | S. cerevisiae deletion strains, locus YOR290C, strain snf2, stronger effect = lower value 1 | S. cerevisiae deletion strains, locus YOR316C, strain cot1, stronger effect = lower value 1.01 | S. cerevisiae deletion strains, locus YPL051W, strain arl3, stronger effect = lower value 0.991 | S. cerevisiae deletion strains, locus YPL055C, strain LGE1, stronger effect = lower value 1.01 | S. cerevisiae deletion strains, locus YPL078C, strain atp4, stronger effect = lower value 0.923 | S. cerevisiae deletion strains, locus YPL106C, strain sse1, stronger effect = lower value 0.979 | S. cerevisiae deletion strains, locus YPL240C, strain hsp82, stronger effect = lower value 0.99 | S. cerevisiae deletion strains, locus YPL241C, strain CIN2, stronger effect = lower value 1 | S. cerevisiae deletion strains, locus YPL256C, strain CLN2, stronger effect = lower value 1.04 | S. cerevisiae deletion strains, locus YPR119W, strain clb2, stronger effect = lower value 1.01 | S. cerevisiae deletion strains, locus YPR141C, strain kar3, stronger effect = lower value 1.01 | S. cerevisiae deletion strains, locus YPR163C, strain tif3, stronger effect = lower value 1.02 | S. cerevisiae deletion strains, locus YPR167C, strain met16, stronger effect = lower value 1 | S. cerevisiae deletion strains, strain wtn01, stronger effect = lower value 1.01 | S. cerevisiae strains, strain wild type, stronger effect = lower value 1.01
